High-throughput results as filed in PubChem.
Sampled rows, rich in hits. Any-hit rate of the full collection: about 9.2%.
FLuc counter: firefly luciferase modulation, counter-screen for miR-21 project; hit rate 6.9% among 360,000; Potency, µM (titrated, usually from 57.5 µM), for the others: at the highest dose activity change, negative = inhibition, usual class: inhibitors; purified FLuc, Km substrates, luminescence inhibition; P08659;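 also: plate controls were vehicle for no effect and reference inhibitor for full effect; nearly all actives have a fitted effect of over 55% in size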
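Purified P. pyralis luciferase (10nM final) with 10uM D-luciferin and 10uM ATP (Km levels) in 50mM Tris acetate pH 7.5, 10mM Mg acetate, 0.01% Tween-20, 0.05% BSA; qHTS 6-point titration, ~60 µM downward; luminescence read.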
ELG1 DNA repair: blocks ELG1-dependent DNA repair in HEK293T cells; HEK293T ELG1-luciferase reporter, luminescence, 16 h; DNA damage induced by 5-fluorouridine; Potency, µM (highest dose often 46.1 µM), for inactives: at the top dose activity change, negative = inhibition, hits mostly inhibitors; hit rate 2.3% among 330,000; AID 504467; also: % is scaled to controls: 0 for no effect and ±100 for the full control effect; nearly all actives have a fitted effect of over 55% in size
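Step one: seed 2,000 cells per well. Step two: pin-transfer compound or DMSO alongside 5-fluorouridine. Step three: incubate 16 hr, 37 °C, 5% CO2. Step four: add ONE-Glo, wait 30 min, read luminescence.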
NPC1 prom act: NPC1 promoter activation. AID 485313. hit rate 2.4% among 320,000. Potency, µM (top dose mostly 9.22 µM), without a hit: at the top dose activation, usual class: activators. Huh7 NPC1 promoter luciferase reporter, 24 h; also: % of control where 0% means no effect; nearly all actives have a fitted effect of over 60% in size
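Readout is luciferase luminescence, reflecting NPC1 promoter activation in stably transfected Huh7 cells after 24 h compound exposure at 37 °C in reduced-serum medium with 10% FBS.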
Rab9 promoter act: activators of Rab9 promoter | AID 485297 | hit rate 2.8% among 320,000 | Potency, µM (series often up to 9.22 µM), inactives show at the top dose activation, negative = inhibition, usual class: activators | Huh7 Rab9 promoter-luciferase reporter, luminescence, 24 h; also: % of control where 0% means no effect; nearly all actives have a fitted effect of over 60% in size
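Stable Rab9-luc Huh7, 1500 cells/well, 2 h settle; cmpd in DMSO, 24 h, 37 °C/5% CO2; luciferase reagent 10 min RT; luminescence.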
ELG1 genotoxic: induces genotoxicity in HEK293T cells with luciferase-tagged ELG1 | HEK293T ELG1-luciferase reporter, luminescence, 16 h | Potency, µM (top dose mostly 46 µM), for inactives: top-dose activity change, positive = activation, most hits filed as activators | hit rate 1.3% among 330,000 | AID 504466; also: % of control where 0% means no effect; nearly all actives have a fitted effect of over 60% in size
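HEK293T cells expressing luciferase-tagged ELG1 were exposed to compound or DMSO vehicle for 16 hr at 37 °C and 5% CO2. Luciferase activity was then measured with ONE-Glo after 30 min at room temperature.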
SMN2 splice up: SMN2 splice variant enhancement; hit rate 2.8% among 210,000; AID 1458; Potency, µM (doses to about 46.1 µM), inactives show at the highest dose activity change, positive = activation, usual class: activators; HEK293 SMN2-luciferase splicing reporter, luminescence, 30-36 h; also: % of control where 0% means no effect; nearly all actives have a fitted effect of over 55% in size
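HEK293 cells carry an SMN2 […]–luciferase reporter in which exon 7 inclusion puts luciferase in frame. Cells were plated 10-12 h before compound addition, then incubated 30-36 h at 37C. ONE-Glo luminescence was read; sodium butyrate at 4.5 mM final served as control.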
ELG1 FLuc counter: luciferase inhibition in cell-free luciferin readout for ELG1 hits; shares compounds with ELG1 DNA repair; cell-free firefly luciferase luminescence counter-screen, ViewLux; Potency, µM (top dose mostly 46.1 µM), for the others: top-dose activity change, negative = inhibition, actives largely listed as inhibitors; hit rate 3% among 350; AID 624247; also: % is scaled to controls: 0 for no effect and ±100 for the full control effect
ELG1-Luc inh: confirmation of human ELG1-dependent DNA repair inhibitors; shares compounds with ELG1 DNA repair; HEK293T ELG1-luciferase levels, luminescence; cells co-treated with 5-fluorouridine; Potency, µM (titrated, usually from 46.1 µM), without a hit: at the top dose activity change, negative = inhibition, hits mostly inhibitors; hit rate 68% among 670; also: % is scaled to controls: 0 for no effect and ±100 for the full control effect; nearly all actives have a fitted effect of over 55% in size
Target sequence (Q96QE3 whole entry, looked up): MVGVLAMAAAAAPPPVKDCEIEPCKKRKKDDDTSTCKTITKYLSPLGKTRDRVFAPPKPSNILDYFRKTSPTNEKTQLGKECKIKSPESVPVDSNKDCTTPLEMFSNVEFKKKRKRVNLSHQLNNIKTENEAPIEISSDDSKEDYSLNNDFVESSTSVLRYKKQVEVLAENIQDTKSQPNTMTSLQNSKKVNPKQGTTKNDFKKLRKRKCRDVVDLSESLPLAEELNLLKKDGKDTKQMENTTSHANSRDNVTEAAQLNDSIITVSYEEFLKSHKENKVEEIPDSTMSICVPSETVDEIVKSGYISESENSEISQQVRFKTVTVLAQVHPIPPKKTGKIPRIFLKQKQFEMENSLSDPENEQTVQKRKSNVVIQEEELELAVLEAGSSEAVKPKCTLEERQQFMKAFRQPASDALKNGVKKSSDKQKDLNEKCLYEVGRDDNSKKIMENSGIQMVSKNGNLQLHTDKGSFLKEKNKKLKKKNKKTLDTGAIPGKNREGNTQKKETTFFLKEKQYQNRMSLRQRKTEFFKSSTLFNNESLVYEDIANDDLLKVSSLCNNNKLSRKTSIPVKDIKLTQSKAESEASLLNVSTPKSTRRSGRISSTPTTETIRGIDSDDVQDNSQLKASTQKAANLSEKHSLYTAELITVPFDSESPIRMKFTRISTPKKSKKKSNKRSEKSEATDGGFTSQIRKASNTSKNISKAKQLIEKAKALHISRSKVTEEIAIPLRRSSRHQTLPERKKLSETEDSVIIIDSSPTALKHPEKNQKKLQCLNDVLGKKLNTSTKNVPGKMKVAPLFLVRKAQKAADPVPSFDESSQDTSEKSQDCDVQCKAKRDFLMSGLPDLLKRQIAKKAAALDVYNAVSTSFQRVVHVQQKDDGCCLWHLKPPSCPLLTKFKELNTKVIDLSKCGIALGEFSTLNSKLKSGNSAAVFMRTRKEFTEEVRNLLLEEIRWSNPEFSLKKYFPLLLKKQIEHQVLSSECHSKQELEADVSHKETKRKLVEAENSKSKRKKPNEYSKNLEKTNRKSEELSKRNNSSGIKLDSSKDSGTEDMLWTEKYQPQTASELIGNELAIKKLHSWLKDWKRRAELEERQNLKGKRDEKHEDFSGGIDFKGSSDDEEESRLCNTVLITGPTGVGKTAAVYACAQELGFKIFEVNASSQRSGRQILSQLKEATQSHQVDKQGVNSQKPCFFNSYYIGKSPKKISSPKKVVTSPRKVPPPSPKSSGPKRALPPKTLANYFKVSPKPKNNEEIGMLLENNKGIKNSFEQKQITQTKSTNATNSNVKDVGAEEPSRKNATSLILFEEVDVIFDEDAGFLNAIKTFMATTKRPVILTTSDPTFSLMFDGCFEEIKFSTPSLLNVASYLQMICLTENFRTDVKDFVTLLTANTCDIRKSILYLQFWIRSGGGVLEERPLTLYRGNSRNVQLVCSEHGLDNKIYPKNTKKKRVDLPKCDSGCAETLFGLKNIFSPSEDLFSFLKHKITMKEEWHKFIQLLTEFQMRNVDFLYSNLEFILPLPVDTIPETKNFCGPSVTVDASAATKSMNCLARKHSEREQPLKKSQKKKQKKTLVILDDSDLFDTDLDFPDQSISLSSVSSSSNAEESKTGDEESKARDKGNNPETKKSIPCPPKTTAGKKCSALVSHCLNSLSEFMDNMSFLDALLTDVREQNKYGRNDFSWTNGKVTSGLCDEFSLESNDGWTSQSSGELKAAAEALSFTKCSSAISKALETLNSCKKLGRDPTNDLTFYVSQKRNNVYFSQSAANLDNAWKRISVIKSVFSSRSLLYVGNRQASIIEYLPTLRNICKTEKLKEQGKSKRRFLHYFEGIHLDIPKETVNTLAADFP
ELG1-Luc MMS: confirmation of human ELG1 repair inhibitors, MMS stimulated; shares compounds with ELG1 DNA repair; HEK293T luciferase-tagged ELG1 level, MMS stimulated; Potency, µM (highest dose often 46.1 µM), without a hit: at the highest dose activity change, negative = inhibition, actives largely listed as inhibitors; hit rate 53% among 670; also: % is scaled to controls: 0 for no effect and ±100 for the full control effect; nearly all actives have a fitted effect of over 60% in size
ELG1 5FU viab: confirmation of ELG1 repair inhibitors: viability with 5FU; 670 tested, under 10 active; AID 624250; shares compounds with ELG1 DNA repair; Potency, µM (top dose mostly 46.1 µM), for the others: top-dose activity change, negative = viability loss, actives largely listed as cytotoxic; cell viability with 5-FU, ELG1-dependent repair;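 also: ELG1-luc HEK293T cells cotreated with 5-fluorouridine at 10 µM final; viability measured 16 h after compound addition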
ELG1 MMS cell: confirmation of ELG1 repair inhibitors: viability with MMS; shares compounds with ELG1 DNA repair; Cell viability with MMS, ELG1-dependent DNA repair; Potency, µM (series often up to 46.1 µM), without a hit: at the highest dose activity change, negative = viability loss, most hits filed as cytotoxic; hit rate 33% among 670;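 also: ELG1-luc HEK293T cells co-treated with 10 µM MMS; viability read 16 h after compound addition; % is scaled to controls: 0 for no effect and ±100 for the full control effect; nearly all actives have a fitted effect of over 60% in size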
Cell viab unstim: affects unstimulated cell viability, ELG1 hit counter-screen; shares compounds with ELG1 DNA repair; cell viability counter-screen, unstimulated, luminescence; Potency, µM (top dose mostly 45.9 µM), inactives show at the highest dose activity change, negative = loss of viability, hits mostly cytotoxic; hit rate 8% among 900; AID 624252;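 also: compound exposure lasted 16 hours before reading; % is scaled to controls: 0 for no effect and ±100 for the full control effect; nearly all actives have a fitted effect of over 55% in size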
FLuc enzyme: firefly luciferase inhibition counter-screen; Potency, µM (doses to about 57.5 µM), inactives show at the top dose activity, negative = inhibition, usual class: inhibitors; shares compounds with ELG1 DNA repair; hit rate 10% among 350; AID 624253; purified firefly luciferase, luminescence counter-screen; also: % is scaled to controls: 0 for no effect and ±100 for the full control effect
The depositor's hits bear a star; [ ] = remark or other dose. Calls follow the shape of the dose curve; as a rule, active = well fitted curve in the direction sought with a large enough effect; inconclusive = small, poorly fitted or top-dose-only effect, or another doubt; inactive = no such curve, though single readings can be large; an effect the other way counts as inactive or inconclusive. Potency is read from the fitted curve at half-maximal effect.

CCn1nc(C(=O)Nc2nc(-c3ccccn3)cs2)c2ccccc2c1=O was read as FLuc counter 0%, ELG1 DNA repair 4.1µM*, NPC1 prom act -9%, Rab9 promoter act -10%, ELG1 genotoxic -3%, ELG1-Luc inh 4.4µM*, ELG1-Luc MMS 7.9µM*, ELG1 5FU viab -3%, ELG1 MMS cell 13µM* and Cell viab unstim inconclusive.
Screening COc1ccc(C(=O)Nc2cnn(Cc3c(F)cccc3Cl)c2)cc1OC returned FLuc counter 19µM*, ELG1 DNA repair inconclusive, NPC1 prom act 19%, Rab9 promoter act 16%, ELG1 genotoxic 5%, ELG1-Luc inh 1%, ELG1-Luc MMS 34%, ELG1 5FU viab inconclusive, ELG1 MMS cell 10% and Cell viab unstim 5%.
Screening Cc1ccccc1-n1c(SCC(=O)c2c(N)n(C)c(=O)n(C)c2=O)nc2sc3c(c2c1=O)CCCC3 returned FLuc counter 3%, ELG1 DNA repair 1.6µM*, NPC1 prom act -7%, Rab9 promoter act -6%, ELG1 genotoxic 0%, SMN2 splice up -7%, ELG1 FLuc counter -7%, ELG1-Luc inh 2.5µM*, ELG1-Luc MMS -17%, ELG1 5FU viab inconclusive, ELG1 MMS cell -1%, Cell viab unstim -16% and FLuc enzyme -2%.
For CCn1cc(S(=O)(=O)c2cc(C)cc(C)c2)c(=O)c2cc(F)c(N3CCN(c4ccccc4)CC3)cc21 the results were FLuc counter 0%.
CC(C)(C)C(=O)Nc1ccc2nc(SCCOc3ccccc3Cl)sc2c1 was read as FLuc counter -2%.
`COc1cc2c(cc1OC)C1C(=O)c3c(O)cc4c(c3OC1CO2)C=CC(C)(C)O4` (centres undefined) gave SMN2 splice up -81%, ELG1 FLuc counter -4%, ELG1-Luc inh inconclusive, ELG1-Luc MMS 0.4µM*, ELG1 5FU viab -8%, ELG1 MMS cell 0.4µM*, Cell viab unstim inconclusive and FLuc enzyme -3%.
`Cc1cc(C(=O)COC(=O)c2cccnc2Cl)c(C)n1C` gave ELG1 DNA repair inconclusive, ELG1 genotoxic inconclusive, ELG1 FLuc counter -8%, Cell viab unstim inconclusive and FLuc enzyme 0.26µM*.
For O=C(CN1CCOCC1)Nc1nc(-c2ccc3c(c2)CCN3S(=O)(=O)c2ccccc2)cs1 the results were FLuc counter -6%, ELG1 DNA repair inconclusive, NPC1 prom act -2%, Rab9 promoter act -10%, ELG1 genotoxic -10% and SMN2 splice up -52%.
`COc1cccc(NC(=O)c2oc3ccccc3c2NC(=O)c2ccccc2C)c1` gave FLuc counter -9% and SMN2 splice up -13%.
Cc1ccc2c(CC(=O)Nc3c(C(=O)Nc4cccc(Cl)c4)oc4ccccc34)coc2c1C was read as FLuc counter 0%.
C/C(=N/NC(=O)c1ccc(Cl)s1)c1cccnc1 was read as FLuc counter 0%, ELG1 DNA repair 6%, NPC1 prom act 7%, Rab9 promoter act 3% and ELG1 genotoxic 11%.
Screening CC(=O)c1ccc(NC(=O)c2ccc(N3CCCC3=O)cc2)cc1 returned FLuc counter -12%, ELG1 DNA repair inconclusive, NPC1 prom act 1%, Rab9 promoter act -1% and ELG1 genotoxic 2%.
`CCn1c(=O)n(CC)c2cc(S(=O)(=O)N3CCC(c4ccccc4)CC3)ccc21` gave FLuc counter 3%, ELG1 DNA repair inconclusive, NPC1 prom act -2%, Rab9 promoter act -2%, ELG1 genotoxic -2%, ELG1 FLuc counter -12%, Cell viab unstim inconclusive and FLuc enzyme -3%.
For COc1ccc(-c2ccc(SCc3ccccn3)nn2)cc1OC the results were FLuc counter inconclusive, ELG1 DNA repair -2%, NPC1 prom act 0%, Rab9 promoter act -2%, ELG1 genotoxic -8% and SMN2 splice up 8%.
CCOC(=O)c1csc(NC(=O)Nc2cccc(Cl)c2)n1 was read as FLuc counter -2%, ELG1 DNA repair 5%, NPC1 prom act 1%, Rab9 promoter act -1%, ELG1 genotoxic 1% and SMN2 splice up -17%.
`CCN(c1ccc(Cl)cc1)S(=O)(=O)c1nnc(NC(=O)C2CCCCC2)s1` gave FLuc counter 6%.
Screening Cc1ccc2c(c1)nnn2C1CCN(S(=O)(=O)c2ccc(C(=O)NC3CCCC3)cc2)CC1 returned FLuc counter 5%, ELG1 DNA repair 4.5µM*, NPC1 prom act -2%, Rab9 promoter act -10%, ELG1 genotoxic -8%, SMN2 splice up 5%, ELG1-Luc inh 3.1µM*, ELG1-Luc MMS inconclusive, ELG1 5FU viab inconclusive, ELG1 MMS cell inconclusive and Cell viab unstim inconclusive.
`Cc1ccc(C(c2c(O)cc(C)n(Cc3ccco3)c2=O)N2CCC(C)CC2)cc1` (centres undefined) gave FLuc counter -17%.
